# Laboratory results from ChEMBL document CHEMBL3988442, “University of Dundee, Small-Polar-MMV Screening Library” (2021).
# For some of these results: Potency and affinity values are given separately.
# Columns and labels:
# Set-up in all cases: scale not given: direction of the effect not stated beside the values
# [1] = biological target: Protein translocase subunit SecA (Escherichia coli (strain K12)) (UniProt P10408); assay: Assay to Identify E. coli SecA ATPase Inhibitors; type: functional; conditions: 30 µM
# Chain of Protein translocase subunit SecA (Escherichia coli (strain K12)) (P10408 whole entry): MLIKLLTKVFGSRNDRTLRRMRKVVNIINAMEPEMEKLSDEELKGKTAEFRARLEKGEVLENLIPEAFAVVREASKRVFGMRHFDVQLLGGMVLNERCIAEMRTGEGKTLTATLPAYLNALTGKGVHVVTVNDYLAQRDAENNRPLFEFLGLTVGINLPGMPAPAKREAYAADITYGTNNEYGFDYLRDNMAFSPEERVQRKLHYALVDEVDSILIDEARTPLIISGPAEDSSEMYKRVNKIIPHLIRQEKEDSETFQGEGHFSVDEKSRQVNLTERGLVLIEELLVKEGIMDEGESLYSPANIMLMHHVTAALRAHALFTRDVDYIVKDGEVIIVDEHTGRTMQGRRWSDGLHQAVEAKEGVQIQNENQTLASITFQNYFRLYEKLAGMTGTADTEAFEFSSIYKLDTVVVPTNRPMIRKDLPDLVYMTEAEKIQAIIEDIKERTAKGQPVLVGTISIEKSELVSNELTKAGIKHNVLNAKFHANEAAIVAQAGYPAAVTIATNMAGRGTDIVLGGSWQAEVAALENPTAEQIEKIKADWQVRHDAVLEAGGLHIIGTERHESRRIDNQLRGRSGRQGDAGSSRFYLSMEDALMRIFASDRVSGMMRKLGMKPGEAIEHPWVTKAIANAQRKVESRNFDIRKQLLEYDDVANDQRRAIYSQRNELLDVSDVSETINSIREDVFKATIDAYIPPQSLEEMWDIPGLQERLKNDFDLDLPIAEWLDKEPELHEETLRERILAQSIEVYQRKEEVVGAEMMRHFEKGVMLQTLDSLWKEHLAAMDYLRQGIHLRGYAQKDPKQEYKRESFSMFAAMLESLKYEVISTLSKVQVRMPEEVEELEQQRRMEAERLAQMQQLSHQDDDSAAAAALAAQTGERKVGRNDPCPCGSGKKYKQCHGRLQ
# [2] = biological target: T1, Ubiquitin-activating enzyme e1, putative (Leishmania donovani (strain BPK282A1)) (UniProt E9BSI1); assay: Leishmania donovani Ubiquitin Activating Enzyme (LdE1); type: functional; conditions: 30 µM
# T1 sequence (whole entry): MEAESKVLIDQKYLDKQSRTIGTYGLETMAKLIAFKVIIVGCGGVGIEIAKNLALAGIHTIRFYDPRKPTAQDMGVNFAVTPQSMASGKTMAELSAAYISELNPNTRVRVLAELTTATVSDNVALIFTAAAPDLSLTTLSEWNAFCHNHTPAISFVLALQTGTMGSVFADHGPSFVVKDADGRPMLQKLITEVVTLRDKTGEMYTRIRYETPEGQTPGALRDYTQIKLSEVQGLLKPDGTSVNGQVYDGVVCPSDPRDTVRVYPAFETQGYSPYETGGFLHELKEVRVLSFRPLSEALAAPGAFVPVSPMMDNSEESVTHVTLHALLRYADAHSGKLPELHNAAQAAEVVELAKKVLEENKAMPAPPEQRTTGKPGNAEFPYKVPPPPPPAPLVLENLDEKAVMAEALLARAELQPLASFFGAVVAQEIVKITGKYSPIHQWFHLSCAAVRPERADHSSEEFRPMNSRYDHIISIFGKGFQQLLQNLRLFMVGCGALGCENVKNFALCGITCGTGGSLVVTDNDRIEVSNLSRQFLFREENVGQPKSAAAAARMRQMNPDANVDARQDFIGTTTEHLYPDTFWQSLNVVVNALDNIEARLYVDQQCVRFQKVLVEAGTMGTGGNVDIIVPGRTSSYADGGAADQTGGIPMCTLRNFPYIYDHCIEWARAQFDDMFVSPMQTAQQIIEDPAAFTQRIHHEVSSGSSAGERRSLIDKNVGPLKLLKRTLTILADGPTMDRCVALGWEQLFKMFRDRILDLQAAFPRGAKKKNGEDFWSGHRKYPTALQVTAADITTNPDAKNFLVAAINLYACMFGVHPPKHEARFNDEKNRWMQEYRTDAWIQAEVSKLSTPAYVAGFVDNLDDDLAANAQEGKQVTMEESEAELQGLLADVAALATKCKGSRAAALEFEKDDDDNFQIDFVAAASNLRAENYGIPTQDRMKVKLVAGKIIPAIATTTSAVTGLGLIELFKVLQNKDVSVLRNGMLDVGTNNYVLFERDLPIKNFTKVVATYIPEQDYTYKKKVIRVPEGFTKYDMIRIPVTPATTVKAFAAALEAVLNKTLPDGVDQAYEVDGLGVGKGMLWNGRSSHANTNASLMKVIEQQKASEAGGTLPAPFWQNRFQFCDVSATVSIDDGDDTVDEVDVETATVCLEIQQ
# [3] = biological target: AMP-activated protein kinase, AMPK (Homo sapiens) (UniProt P54646+O43741+P54619+Q9UGJ0+Q9Y478+Q13131+Q9UGI9); assay: AMP-dependent Kinase enzyme assay. An in vitro enzyme assay that detects ADP turnover that is directly proportional to AMPK activity. This uses naive AMPK that is activated during the assay with MK-8722; type: functional; conditions: 30 µM
# [4] = biological target: Sialic acid-binding Ig-like lectin 9 (Homo sapiens) (UniProt Q9Y336); assay: Hs-Siglec9 ALPHAscreen SOP 20170721; conditions: 10 µM
# Chain of Sialic acid-binding Ig-like lectin 9 (Homo sapiens) (Q9Y336 whole entry): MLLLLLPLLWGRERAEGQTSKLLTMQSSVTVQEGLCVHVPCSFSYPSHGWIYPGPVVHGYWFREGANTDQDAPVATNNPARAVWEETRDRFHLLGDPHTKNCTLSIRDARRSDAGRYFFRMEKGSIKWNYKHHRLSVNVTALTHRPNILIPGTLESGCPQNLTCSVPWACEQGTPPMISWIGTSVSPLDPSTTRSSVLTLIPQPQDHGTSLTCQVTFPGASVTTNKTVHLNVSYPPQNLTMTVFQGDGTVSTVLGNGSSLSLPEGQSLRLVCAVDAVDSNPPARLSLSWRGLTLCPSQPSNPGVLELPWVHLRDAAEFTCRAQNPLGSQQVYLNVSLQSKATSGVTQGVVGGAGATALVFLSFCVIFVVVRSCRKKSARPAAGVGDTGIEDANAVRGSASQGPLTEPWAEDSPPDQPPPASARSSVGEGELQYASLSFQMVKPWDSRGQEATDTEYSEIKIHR
# [5] = tested on: Trypanosoma cruzi; assay: Trypanosoma cruzi phosphomannomutase and mannose-1-phosphate guanylyltransferase assay; type: functional; conditions: 10 µM
# [6] = biological target: T2, Arginase-2, mitochondrial (Homo sapiens) (UniProt P78540); assay: in vitro enzyme assay to detect the production of urea directly proportional to the activity of Arginase II; type: functional; conditions: 33.3 µM; further: in the data most compounds retested in dose-response had high values
# T2 sequence (whole entry): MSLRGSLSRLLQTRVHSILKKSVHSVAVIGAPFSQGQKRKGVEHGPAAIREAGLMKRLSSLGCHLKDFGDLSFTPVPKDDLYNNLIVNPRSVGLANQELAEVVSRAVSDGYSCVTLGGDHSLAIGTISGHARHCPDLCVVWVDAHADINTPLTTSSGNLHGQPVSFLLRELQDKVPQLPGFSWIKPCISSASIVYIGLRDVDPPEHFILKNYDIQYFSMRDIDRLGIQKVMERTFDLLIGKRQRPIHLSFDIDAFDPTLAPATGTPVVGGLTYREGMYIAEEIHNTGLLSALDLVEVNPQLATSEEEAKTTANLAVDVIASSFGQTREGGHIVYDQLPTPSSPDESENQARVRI
# [7] = biological target: T3, Proteasome subunit beta (Trypanosoma cruzi) (UniProt O96673); assay: Trypanosoma cruzi proteasome chymotrypsin-like activity (TcProtChymo) assay.; further: in the data most compounds retested in dose-response had high values; type: functional; conditions: 9.37 µM
# T3 sequence (whole entry): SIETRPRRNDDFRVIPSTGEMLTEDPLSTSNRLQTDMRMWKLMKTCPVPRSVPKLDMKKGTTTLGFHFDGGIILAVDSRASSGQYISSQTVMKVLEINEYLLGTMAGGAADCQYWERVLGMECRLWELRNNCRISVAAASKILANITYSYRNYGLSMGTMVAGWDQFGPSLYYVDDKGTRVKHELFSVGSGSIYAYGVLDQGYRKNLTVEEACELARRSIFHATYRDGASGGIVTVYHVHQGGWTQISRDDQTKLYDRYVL
# [8] = organism: Homo sapiens; assay: To identify inhibition of the IFN signalling (Jak-Stat) pathway via expression of an eGFP reporter gene under the control of an IFN-stimulated response element (ISRE) containing MxA promoter.; type: functional; conditions: 30 µM
# [9] = biological target: T4, Tyrosyl-tRNA synthetase, putative (Trypanosoma cruzi (strain CL Brener)) (UniProt Q4DSP6); assay: Trypanosoma cruzi tyrosyl tRNA synthetase (TcYRS) _High Tyrosine SOP; type: functional; conditions: 30 µM; further: in the data most compounds retested in dose-response had high values
# T4 sequence (whole entry): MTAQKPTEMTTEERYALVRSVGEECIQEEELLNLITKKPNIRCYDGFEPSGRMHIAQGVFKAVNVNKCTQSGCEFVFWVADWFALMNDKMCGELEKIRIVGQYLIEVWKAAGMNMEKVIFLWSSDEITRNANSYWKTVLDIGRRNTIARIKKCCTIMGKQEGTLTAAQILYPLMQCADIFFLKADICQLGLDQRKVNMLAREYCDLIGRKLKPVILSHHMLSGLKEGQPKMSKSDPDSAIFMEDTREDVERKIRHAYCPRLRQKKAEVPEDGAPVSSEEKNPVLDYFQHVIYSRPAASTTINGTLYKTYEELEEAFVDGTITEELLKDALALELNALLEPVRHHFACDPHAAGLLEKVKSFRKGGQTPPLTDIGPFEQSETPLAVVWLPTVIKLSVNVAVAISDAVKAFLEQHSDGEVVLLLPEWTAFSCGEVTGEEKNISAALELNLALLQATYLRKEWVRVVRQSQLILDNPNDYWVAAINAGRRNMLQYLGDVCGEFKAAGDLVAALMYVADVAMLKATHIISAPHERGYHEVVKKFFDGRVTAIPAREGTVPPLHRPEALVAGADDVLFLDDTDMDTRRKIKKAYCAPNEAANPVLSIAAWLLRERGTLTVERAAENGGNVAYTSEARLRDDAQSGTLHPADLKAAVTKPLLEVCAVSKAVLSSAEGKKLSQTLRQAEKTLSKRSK
# [10] = biological target: T4, Tyrosyl-tRNA synthetase, putative (Trypanosoma cruzi (strain CL Brener)); assay: Trypanosoma cruzi tyrosyl tRNA synthetase (TcYRS) SOP; type: functional; conditions: 30 µM
# [11] = biological target: Chromo domain-containing protein 1 (Saccharomyces cerevisiae (strain ATCC 204508 / S288c) (Baker's yeast)) (UniProt P32657); assay: ScCHD-1 Enzyme Inhibition Assay; type: functional; conditions: 30 µM; further: in the data most compounds retested in dose-response had high values
# Chain of Chromo domain-containing protein 1 (Saccharomyces cerevisiae (strain ATCC 204508 / S288c) (Baker's yeast)) (P32657 whole entry, the tested form may be a part): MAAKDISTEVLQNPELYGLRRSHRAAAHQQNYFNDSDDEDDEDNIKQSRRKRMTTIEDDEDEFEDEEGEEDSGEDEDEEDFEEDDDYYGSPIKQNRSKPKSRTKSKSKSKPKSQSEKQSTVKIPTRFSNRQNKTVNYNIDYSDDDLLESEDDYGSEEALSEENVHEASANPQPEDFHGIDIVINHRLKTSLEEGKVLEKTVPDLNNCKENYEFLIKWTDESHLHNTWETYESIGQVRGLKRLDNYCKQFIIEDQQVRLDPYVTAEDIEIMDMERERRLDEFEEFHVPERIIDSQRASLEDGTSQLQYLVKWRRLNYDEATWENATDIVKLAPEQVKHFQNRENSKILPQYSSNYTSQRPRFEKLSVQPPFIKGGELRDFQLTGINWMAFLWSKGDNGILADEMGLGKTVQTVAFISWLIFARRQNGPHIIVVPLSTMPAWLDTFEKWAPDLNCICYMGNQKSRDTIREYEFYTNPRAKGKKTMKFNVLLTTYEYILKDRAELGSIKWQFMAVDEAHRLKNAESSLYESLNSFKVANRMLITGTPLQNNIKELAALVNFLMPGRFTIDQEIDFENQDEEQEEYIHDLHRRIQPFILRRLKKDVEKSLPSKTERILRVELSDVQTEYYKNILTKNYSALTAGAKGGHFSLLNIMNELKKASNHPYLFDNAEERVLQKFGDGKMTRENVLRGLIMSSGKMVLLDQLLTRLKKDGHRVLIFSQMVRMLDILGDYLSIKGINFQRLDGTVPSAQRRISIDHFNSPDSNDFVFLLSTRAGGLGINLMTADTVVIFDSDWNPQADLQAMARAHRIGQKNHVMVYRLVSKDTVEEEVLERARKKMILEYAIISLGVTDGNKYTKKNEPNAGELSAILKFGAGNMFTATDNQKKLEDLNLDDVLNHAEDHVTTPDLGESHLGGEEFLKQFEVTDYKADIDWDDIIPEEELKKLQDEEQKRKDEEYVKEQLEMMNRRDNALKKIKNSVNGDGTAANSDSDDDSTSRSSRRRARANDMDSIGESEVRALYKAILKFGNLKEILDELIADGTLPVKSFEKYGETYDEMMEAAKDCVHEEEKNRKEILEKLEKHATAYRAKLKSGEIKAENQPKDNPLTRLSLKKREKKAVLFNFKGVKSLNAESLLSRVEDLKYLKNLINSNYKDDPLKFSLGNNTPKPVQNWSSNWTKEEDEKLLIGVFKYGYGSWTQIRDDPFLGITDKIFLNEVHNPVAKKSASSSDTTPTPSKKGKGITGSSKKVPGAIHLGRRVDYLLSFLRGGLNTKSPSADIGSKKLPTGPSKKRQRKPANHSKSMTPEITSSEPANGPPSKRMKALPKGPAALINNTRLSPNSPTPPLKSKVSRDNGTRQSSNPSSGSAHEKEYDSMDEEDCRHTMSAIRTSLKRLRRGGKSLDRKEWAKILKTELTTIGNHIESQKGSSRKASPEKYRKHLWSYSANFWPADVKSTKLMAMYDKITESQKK
SMILES,Percent Effect [1] [%],Percent Effect [2] [%],Percent Effect [3] [%],Percent Effect [4] [%],Percent Effect [5] [%],Percent Effect [6] [%],Percent Effect [7] [%],Percent Effect [8] [%],Percent Effect [9] [%],Percent Effect [10] [%],Percent Effect [11] [%]
Cc1nn(C)c(C)c1C1CCCN1Cc1nc(C)c2ccccc2n1 (stereo not given),-3.55,3.8,1.88,-0.0747,1.74,1.94,2.06,-6.74,20.8,25.3,-22.5
c1cncc(CN2CCc3ncnc(C4CCOC4)c3CC2)c1 (stereo not given),1.94,21.3,13.3,-7,-4.92,2.1,7.14,15.9,5.32,6.41,-0.839
CCCc1cc(=O)n(CC(N)=O)c(-n2nc(C)cc2C)n1,-1.73,7.79,7.17,-1.59,2.46,-4.52,10.1,32,3.17,11.5,-9.6
O=C(NC1CC1)[C@H]1C[C@@H]2CCN(CCc3ccccc3)C[C@H]2O1,2.18,10.7,9.4,-8.83,-7.28,2.56,4.85,4.51,1.06,11.5,-2.58
Cn1cc(C2CCCN2Cc2csc(-c3ccsc3)n2)cn1 (stereo not given),-1.56,-2.53,-11.2,3.12,-7.46,0.76,3.36,8.82,-24.1,3.8,-2
C1CC(CN2CCO[C@H]3[C@H](OCC4CC4)CC[C@@H]32)CCO1,-7.62,2.7,-2.6,-1.5,-2.93,2.08,16.3,7.72,5.94,3.66,-1.93
CCc1nc2n(n1)CC(NCC(=O)Nc1ccc(Cl)cn1)CC2 (stereo not given),-0.524,10.1,-6.65,-1.69,-7.65,3.04,5.82,12.9,0.493,3.8,-7.63
Cc1ccc(-c2cn[nH]c2C2CCCN(c3nccc(N)n3)C2)cc1 (stereo not given),-2.69,20.8,46.7,15.4,5.15,-1.77,25.6,37.1,7.37,20.5,3.03
CC(O)CN1CCC(CNCc2cccc(C(N)=O)c2)CC1 (stereo not given),-1.81,18.9,-22.5,11,3.11,-6.01,6.67,10.6,8.37,16.1,-10
Cc1cc(C)n(CC2CN(CC(=O)Nc3nncs3)CCO2)n1 (stereo not given),-3.97,15.6,1.37,0.371,-6.37,3.2,-4.05,26.9,6.8,12.2,-2.27
COCCNC(=O)[C@H]1CN(Cc2nccs2)C[C@H]2OCC[C@@H]12,-3.36,16.4,-2.81,11.4,3.17,2.4,6.25,15.8,5.21,1.24,-0.333
Cn1ncc2c1C(COCC1CC1)CN(Cc1nccs1)C2 (stereo not given),-1.87,15.6,-6.52,0.425,1.87,5.81,1.92,28.4,8.47,14.1,-10.6
O=C1CCC2(CCCN(C(=O)c3cscn3)C2)CN1CCc1c[nH]cn1 (stereo not given),-3.15,7.79,-3.24,13.5,6.98,-9.65,15.1,-31.6,5.38,13.6,-5.62
O=C(c1cscn1)N1C[C@H]2CCCC(OCc3cccnc3)[C@H]2C1 (stereo not given in full),-5.26,5.33,-2.55,2.64,-0.193,-37.5,9.06,-6.53,1.04,12.5,-5
CC(C)c1cc(NCC(O)c2ccc(F)cc2)n2nccc2n1 (stereo not given),-2.04,2.7,10.8,1.77,1.35,-4.29,3.97,38.1,2.65,7.32,4.86
CN(Cc1ccon1)C(=O)C1CC(=O)N(Cc2ccncc2)C1 (stereo not given),-6.1,5.41,-1.61,13.8,-0.684,0.248,2.66,14.7,5.38,8.64,-4.6
Cc1cc(C2CCCN(CCCS(=O)(=O)c3ccccc3)C2)n[nH]1 (stereo not given),-0.801,15.2,-4.79,-8.5,-3.87,6.46,4.34,18.4,4.43,11.4,-5.44
CCCNCc1cc2c(C)cc(C)cc2n2c(=O)n(C)nc12,-5.13,4.05,11,0.45,4.94,9.05,5.62,16.2,4.3,3.9,-20
COc1ccc(C2=C(C)C(N3CCc4ccccc4C3)=NS2(=O)=O)cc1,-1.81,-7.79,1.57,-18,3.45,4.52,13.1,9.07,-122,-39.7,79.2
COCc1ccc(CN2CCC(O)(Cn3ccc4ncccc43)CC2)o1,-1.21,2.67,-2.95,1.83,5.51,0.233,9.07,7.16,2.13,3.85,-6.45
